# Results taken from PubChem BioAssay AID596 (National Center for Advancing Translational Sciences (NCATS), 2007).
# Among all 71,000 compounds or so, about 1,400 (2%) were called active. Another 3% or so got no clear call; they are omitted. This is one part of a sample in which actives are shown more often than they occur. Calls follow the shape of the dose curve; as a rule, active = well fitted curve in the direction sought with a large enough effect; inconclusive = small, poorly fitted or top-dose-only effect; inactive = no such curve, though single readings can be large or run the other way.
# Target: Microtubule-associated protein tau (Homo sapiens) (UniProt P10636)
# Test: qHTS Assay for Tau Filament Binding;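 also: actives lower thioflavin S fluorescence by blocking filaments or displacing dye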
# Details: recombinant tau filaments, thioflavin S fluorescence, 15 h, filaments grown with octadecylsulfate alongside compound; series mostly up to 57.1 µM; activity change, negative = inhibition: at the top concentration
# Excerpt: NIH Molecular Libraries Screening Centers Network [MLSCN]
# NIH Chemical Genomics Center [NCGC]
# Assay Provider: Jeffrey A. Kuret, Ohio State University
# Tau monomers form filaments in vitro in the presence of anionic detergents or fatty acids. The dye Thioflavine S (ThS) binds to tau filaments and upon binding, increases in fluorescence several fold. Small molecules that displace ThS binding or prevent filament binding are identified by a reduction in ThS fluorescence. This assay used histidine-tagged, recombinant human tau protein containing the products of exons 2, 3, and 10 that was provided by Jeff Kuret, Ohio State University. To form filaments, 1 uM tau was incubated with 30 uM sodium octadecylsulfate (ODS) in reagent buffer (10 uM thioflavine S, 5 mM 1,4-dithioerythreitol (DTT), 100 mM sodium chloride, 10 mM HEPES pH 7.4) for 15 hrs at 37 C.
# NCGC Assay Protocol Summary:
# Assay Steps. Two uL/well of 2 uM tau in reagent buffer (10 uM thioflavine S, 5 mM DTT, 100 mM sodium chloride, 10 mM HEPES pH 7.4) was dispensed into solid black 1536-well plates. Twenty-three nL compound was transferred to the assay plate after which 2 uL/well of 60 uM ODS in reagent buffer was dispensed for a final assay volume of 4 uL /well. Following 15 hours of incubation at 37 C, fluorescence was detected by an Envision (Perkin Elmer) using 450/8 nm excitation and 510/23 nm emission.
# Keywords: NIH Roadmap, MLSCN, MLI, MLSMR, qHTS, NCGC, Alzheimer's disease, Neurofibrillary lesions, tau, tubulin assembly, microtubule stability, cytoskeletal integrity, fibrillization, thioflavin dyes, Amyloidgenic
# % is scaled to controls: 0 for no effect and ±100 for the full control effect; potency is read from the fitted curve at half-maximal effect.
# Sequence of Microtubule-associated protein tau (Homo sapiens) (P10636 whole entry, looked up): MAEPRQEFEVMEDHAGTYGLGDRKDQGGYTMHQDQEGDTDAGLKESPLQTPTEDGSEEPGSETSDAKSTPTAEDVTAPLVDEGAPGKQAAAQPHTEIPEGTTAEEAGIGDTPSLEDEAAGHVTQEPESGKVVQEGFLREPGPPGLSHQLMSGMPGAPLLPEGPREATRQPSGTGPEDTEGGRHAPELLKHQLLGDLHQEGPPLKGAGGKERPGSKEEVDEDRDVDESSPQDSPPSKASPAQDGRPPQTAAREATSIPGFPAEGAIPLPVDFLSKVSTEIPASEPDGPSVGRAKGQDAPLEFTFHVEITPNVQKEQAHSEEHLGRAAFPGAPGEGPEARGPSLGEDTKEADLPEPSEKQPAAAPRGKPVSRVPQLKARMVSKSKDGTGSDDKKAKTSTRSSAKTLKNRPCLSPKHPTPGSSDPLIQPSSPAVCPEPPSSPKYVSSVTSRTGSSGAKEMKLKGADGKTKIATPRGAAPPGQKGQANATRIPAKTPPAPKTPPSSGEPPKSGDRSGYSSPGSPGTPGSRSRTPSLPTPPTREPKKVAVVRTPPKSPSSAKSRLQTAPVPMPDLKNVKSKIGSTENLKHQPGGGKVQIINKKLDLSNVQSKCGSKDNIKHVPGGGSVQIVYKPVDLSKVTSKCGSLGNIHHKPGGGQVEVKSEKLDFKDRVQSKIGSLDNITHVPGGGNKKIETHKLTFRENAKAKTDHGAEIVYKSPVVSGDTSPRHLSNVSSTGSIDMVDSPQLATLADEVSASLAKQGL
Compound,"activity change, negative = inhibition",Potency
CNC(=O)C1(C)C=CC2(CCCCC2)N1C(C)=O (stereo not given),-0.4% (inactive),–
O=C1NC(=O)[C@@](Cc2ccccc2)(c2cccnc2)N1,-0.4% [at 11.4 µM] (inactive),–
COc1cc(Br)cc(/C=N/c2ncn[nH]2)c1O,–,1.58 µM (active)
CCOC(=O)c1ccn(-c2nc(-c3ccco3)cc(C(F)(F)F)n2)n1,-22.9% (inactive),–
O=C1C(c2[nH]c3ccccc3c2O)=Nc2ccccc21,-20% (inactive),–
O=C(NCc1ccco1)c1cccn2c(=O)c3cc(Br)ccc3nc12,–,25.1 µM (active)
O=C(O)[C@H](CCc1ccccn1)c1ccccc1,-5.3% [at 11.4 µM] (inactive),–
Cc1cccc(NC(=O)C2CCN(S(=O)(=O)c3cccc4cccnc34)CC2)c1,1.5% (inactive),–
O=C(c1cnccn1)N1CCC2(CCN(Cc3cc(C(F)(F)F)cc(C(F)(F)F)c3)CC2)CC1,-9.4% (inactive),–
C[C@@H]1O[C@@H](O[C@@H]2[C@@H](O)[C@H](OCCc3ccc(O)c(O)c3)O[C@H](CO[C@@H]3O[C@H](CO)[C@@H](O)[C@H](O)[C@H]3O)[C@H]2OC(=O)/C=C/c2ccc(O)c(O)c2)[C@H](O)[C@H](O)[C@H]1O,5.1% (inactive),–
CCn1c(=N)c(C(=O)NCCCOC)cc2c(=O)n3cccc(C)c3nc21,-2.4% (inactive),–
COC(=O)CCCCCN1C(=O)NC(c2ccc(-c3ccccc3)cc2)C(C(=O)OCc2ccccc2)=C1C (stereo not given),-3.4% (inactive),–
O=C(Cn1cnc2c(nnn2Cc2ccc(F)cc2)c1=O)NCc1ccc2c(c1)OCO2,7.3% (inactive),–
CCCC[C@H]1C(=O)N(c2ccccc2)N(c2ccc(O)cc2)C1=O,-14.5% [at 25.6 µM] (inactive),–
COC(=O)c1ccc2c(=O)n(CC3CCCO3)c(=S)[nH]c2c1 (stereo not given),6.1% (inactive),–
c1ccc(-c2oc3ncnc(N4CCOCC4)c3c2-c2ccccc2)cc1,1.3% (inactive),–
COCCn1c(=O)[nH]c2cc(C(=O)NCc3cccnc3)ccc2c1=O,6.2% (inactive),–
COc1ccc(C(=O)N/N=C2/C(=O)c3c(C)cc(C)cc3CC2(C)C)cc1,–,5.01 µM (active)
C/C(CC(O)(/C=N/O)c1ccccc1)=N\O (stereo not given),–,inactive
Cn1c(-c2ccco2)nc2cc3ccccc3cc21,97.4% (inactive),–
O=C(c1ccc2c(c1)N(Cc1ccc(F)cc1)C(=O)CS2)N1CCOCC1,-5.7% (inactive),–
CCOc1cc(N2CCOCC2)c(OCC)cc1NC(=O)COc1cccc2cccnc12,–,25.1 µM (active)
CCN(CC)C(=O)c1sc(NC(=O)c2ccco2)c(C#N)c1C,5.3% (inactive),–
O=C(O)CC(C(=O)O)C(CC(=O)O)C(=O)O (stereo not given),-2.3% (inactive),–

Compound,"activity change, negative = inhibition",Potency
CN(C)CCSc1nc(N)c2c3c(sc2n1)COC(C)(C)C3,–,12.6 µM (active)
CCSC1=C(C#N)C(=O)n2c1cc1c2CCCC1,–,25.1 µM (active)
Cc1ccc(Cn2c(C)nc3c(c2=O)c2nc4ccccc4nc2n3Cc2ccco2)cc1,–,25.1 µM (active)
O=C(Nc1ccccc1)Nc1ccccc1C(=O)NCc1ccco1,-4.8% (inactive),–
Cc1ccc(Cn2c(NC(=O)c3ccco3)nc3ccccc32)cc1,14.6% (inactive),–
CCOc1ccc(NCCC(=O)c2ccc3c(c2)OCO3)cc1,–,25.1 µM (active)
Cn1cccc1C(=O)N1CCC2(CC1)CN(c1cccc(-c3ccccc3)c1)C2,-8.2% (inactive),–
Cc1noc(C)c1-c1cc(NCc2cccnc2)ncn1,5.5% (inactive),–
Cc1nc2c(c(=O)n1Cc1ccco1)c1nc3ccccc3nc1n2Cc1ccccc1,–,15.8 µM (active)
c1coc(-c2nc3nc4ccccc4n3nc2-c2ccco2)c1,–,3.16 µM (active)
O=C1c2ccccc2-c2ncnc3c(N4CCOCC4)cc(N4CCOCC4)c1c23,–,5.01 µM (active)
CCCC(C(=O)NCc1ccco1)N(C(=O)CNS(=O)(=O)c1ccccc1)C1CCCC1 (stereo not given),-19.1% (inactive),–
Cc1ccccc1C(=O)O,1% (inactive),–
C[N+](C)(C)CCCCCNCC12CC3CC(CC(C3)C1)C2,–,31.6 µM (active)
Cc1ccc(NC(=O)c2cc(-c3ccc(C)o3)nc3ccccc23)nc1,–,10 µM (active)
CC(=O)CC(C)C,-8.5% (inactive),–
O=C(O)/C(=C/c1c(C(=O)O)[nH]c2cc(Cl)cc(Cl)c12)c1ccccc1,-6.4% (inactive),–
O=S(=O)(NCc1cccnc1)c1ccc(Br)s1,-1.9% (inactive),–
CC(=O)OCCC(C)C,-0.1% (inactive),–
COc1cccc(-c2nc3cc(C)ccc3o2)c1,-7.9% (inactive),–
CCOc1ccccc1N=C1NC(=O)CS1,-6% (inactive),–
C=C(C)C1CC=C(C)C(O)C1 (stereo not given),3.7% (inactive),–
COCCNc1ncnc2ccc(-c3ccccc3CN(C)C)cc12,4.2% (inactive),–
CCC(C)(C(=O)NC1CCCC1)N(C(=O)CNC(C)=O)c1ccc(C)cc1 (stereo not given),-10.2% (inactive),–

Compound,"activity change, negative = inhibition",Potency
CCCc1cc(=O)[nH]c(SCc2ccc(C#N)cc2)n1,2.2% (inactive),–
COC(=O)C1=C(C)NC(=O)NC1/C=C/c1ccccc1 (stereo not given),11.1% (inactive),–
COC(=O)c1cnn2c(C(F)(F)F)cc(-c3ccco3)nc12,–,15.8 µM (active)
Cc1cccn2c(=O)c3cc(C#N)c(=O)n(CCCN4CCOCC4)c3nc12,2.6% (inactive),–
CCOc1ccc(-c2cn(S(=O)(=O)c3cccc4nsnc34)nc2N)cc1,–,25.1 µM (active)
C[C@H](CCC(=O)O)[C@H]1CC[C@@H]2[C@H]3CC[C@H]4C[C@H](O)CC[C@@]4(C)[C@@H]3CC[C@@]21C,11.3% [at 11.4 µM] (inactive),–
COC(=O)Nc1ncc(CN2C(=O)c3ccccc3C2=O)s1,1.9% (inactive),–
O=C(CSc1nnc(-c2ccco2)o1)NCC(=O)c1ccccc1,-5.7% (inactive),–
COCCCn1c2nc3ccccc3nc2c2c(=O)n(Cc3ccc(Cl)cc3)c(C)nc21,13.7% (inactive),–
CCN(CC)CCN1C(=O)C(=O)/C(=C(/O)c2ccccc2)C1c1ccccc1F (stereo not given),6.1% (inactive),–
COC(=O)c1[nH]c2ccccc2c1NS(=O)(=O)c1ccc(OC)cc1OC,0.1% (inactive),–
CCCn1c(SCC(N)=O)nnc1C(C)C,2.8% (inactive),–
COc1ccc(NC(=O)c2ccc(OC)cc2)cc1,8.2% (inactive),–
C=CCOC(=O)COCCC(C)C,13.7% (inactive),–
COc1cc([C@H]2c3cc4c(cc3[C@@H](O[C@@H]3O[C@H]5CO[C@@H](C)O[C@]5(O)C[C@H]3O)[C@@H]3COC(=O)[C@H]23)OCO4)cc(OC)c1O,0.5% (inactive),–
O=c1c(CCc2ccccc2)nc2cnc(N3CCNCC3)nc2n1Cc1cccs1,19.3% (inactive),–
O=C(O)c1nccnc1C(=O)Nc1ccc(Br)cn1,-1.2% (inactive),–
c1ccc2c(Nc3ccncc3)nc(-c3ccoc3)nc2c1,–,7.94 µM (active)
CCCC[C@@H]1C[C@H]1C(NC(=O)c1ccco1)c1ccc(C(=O)OC)cc1 (stereo not given in full),8.7% (inactive),–
COc1ccc(CNC(=O)c2cc3c(=O)n4ccccc4nc3n(CC3CCCO3)c2=N)cc1 (stereo not given),–,2.51 µM (active)
NC1(C(=O)OCc2ccccc2)CCCC1,6.1% [at 11.4 µM] (inactive),–
CC(=O)N1CCC2(CC1)CCN(c1ccncc1)CC2,5.9% (inactive),–
